Measured values published in the supplement of paper PMC6897291.

Tests used:
[1] = test system: U-2932; test: growth inhibition by drug alone (1 - RLU/untreated control) (fraction); higher = stronger inhibition; settings: 177Lu-lilotomab satetraxetan 0 ug/ml
In short: (§1)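 A radiolabelled anti-CD37 antibody conjugate (~600 MBq/mg) was applied for 18 h at 0.5 µg/ml to RIVA and 1 µg/ml to U-2932 cells, with untreated cells run alongside. All cells were washed and seeded at 3,000 cells/well onto library-printed plates at 10/100 nM (RIVA) or 10/1,000 nM (U-2932). Growth inhibition was based on RealTime-Glo luminescence compared with untreated no-drug wells. Daily reads began on day 3 after 1 h at 37°C, with each value being 1 − RLU/mean of the 48 such wells on that plate.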

[2] = test system: RIVA; test: as above; settings: 177Lu-lilotomab satetraxetan 0 ug/ml
In short: as §1

[3] = test system: U-2932; test: growth inhibition by drug plus 177Lu-lilotomab satetraxetan (1 - RLU/untreated control) (fraction); higher = stronger inhibition; settings: 177Lu-lilotomab satetraxetan 1 ug/ml
In short: as §1

[4] = test system: RIVA; test: as above; settings: 177Lu-lilotomab satetraxetan 0.5 ug/ml
In short: as §1

Row | SMILES | growth inhibition by drug alone ([1]; 10 nM, time (day): 3) | growth inhibition by drug alone ([1]; 10 nM, time (day): 4) | growth inhibition by drug alone ([1]; 10 nM, time (day): 5) | growth inhibition by drug alone ([1]; 10 nM, time (day): 6) | growth inhibition by drug alone ([1]; 1000 nM, time (day): 3) | growth inhibition by drug alone ([1]; 1000 nM, time (day): 4) | growth inhibition by drug alone ([1]; 1000 nM, time (day): 5) | growth inhibition by drug alone ([1]; 1000 nM, time (day): 6) | growth inhibition by drug alone ([2]; 10 nM, time (day): 3) | growth inhibition by drug alone ([2]; 10 nM, time (day): 4) | growth inhibition by drug alone ([2]; 10 nM, time (day): 5) | growth inhibition by drug alone ([2]; 10 nM, time (day): 6) | growth inhibition by drug alone ([2]; 100 nM, time (day): 3) | growth inhibition by drug alone ([2]; 100 nM, time (day): 4) | growth inhibition by drug alone ([2]; 100 nM, time (day): 5) | growth inhibition by drug alone ([2]; 100 nM, time (day): 6) | growth inhibition by drug plus 177Lu-lilotomab satetraxetan ([3]; 10 nM, time (day): 3) | growth inhibition by drug plus 177Lu-lilotomab satetraxetan ([3]; 10 nM, time (day): 4) | growth inhibition by drug plus 177Lu-lilotomab satetraxetan ([3]; 10 nM, time (day): 5) | growth inhibition by drug plus 177Lu-lilotomab satetraxetan ([3]; 10 nM, time (day): 6) | growth inhibition by drug plus 177Lu-lilotomab satetraxetan ([3]; 1000 nM, time (day): 3) | growth inhibition by drug plus 177Lu-lilotomab satetraxetan ([3]; 1000 nM, time (day): 4) | growth inhibition by drug plus 177Lu-lilotomab satetraxetan ([3]; 1000 nM, time (day): 5) | growth inhibition by drug plus 177Lu-lilotomab satetraxetan ([3]; 1000 nM, time (day): 6) | growth inhibition by drug plus 177Lu-lilotomab satetraxetan ([4]; 10 nM, time (day): 3) | growth inhibition by drug plus 177Lu-lilotomab satetraxetan ([4]; 10 nM, time (day): 4) | growth inhibition by drug plus 177Lu-lilotomab satetraxetan ([4]; 10 nM, time (day): 5) | growth inhibition by drug plus 177Lu-lilotomab satetraxetan ([4]; 10 nM, time (day): 6) | growth inhibition by drug plus 177Lu-lilotomab satetraxetan ([4]; 100 nM, time (day): 3) | growth inhibition by drug plus 177Lu-lilotomab satetraxetan ([4]; 100 nM, time (day): 4) | growth inhibition by drug plus 177Lu-lilotomab satetraxetan ([4]; 100 nM, time (day): 5) | growth inhibition by drug plus 177Lu-lilotomab satetraxetan ([4]; 100 nM, time (day): 6)
1 | CN1CCN(c2ccc3nc(-c4c(N)c5c(F)cccc5[nH]c4=O)[nH]c3c2)CC1 [Dovitinib (TKI-258)] | 0.12 | 0.0504 | -0.004 | -0.0165 | 0.0669 | -0.0112 | -0.0673 | -0.128 | 0.0921 | 0.0422 | -0.0205 | -0.168 | -0.156 | -0.0867 | -0.188 | -0.316 | 0.0639 | 0.0792 | 0.118 | 0.243 | 0.0496 | 0.031 | 0.0265 | 0.126 |  |  |  |  |  |  |  | 
2 | Cc1csc(-c2nnc(Nc3ccc(Oc4ncccc4-c4ccnc(N)n4)cc3)c3ccccc23)c1 | 0.0562 | -0.00651 | 0.0489 | 0.269 | 0.102 | 0.112 | 0.103 | 0.252 | 0.0279 | -0.0253 | 0.0704 | 0.206 | -0.211 | -0.208 | -0.145 | -0.0126 | 0.0788 | 0.121 | 0.207 | 0.449 | 0.271 | 0.306 | 0.344 | 0.538 |  |  |  |  |  |  |  | 
3 | N#CC1(c2ccc(NC(=O)c3cccnc3NCc3ccncc3)cc2)CCCC1 [Apatinib (YN968D1)] |  |  |  |  |  |  |  |  |  |  |  |  |  |  |  |  | 0.0626 | 0.101 | 0.109 | 0.137 | -0.0473 | 0.0612 | 0.0296 | 0.0686 | 0.491 | 0.579 | 0.593 | 0.615 | 0.497 | 0.559 | 0.555 | 0.524
4 | COc1cc2nccc(Oc3ccc(NC(=O)C4(C(=O)Nc5ccc(F)cc5)CC4)cc3)c2cc1OC [XL-184 free base (Cabozantinib)] |  |  |  |  |  |  |  |  | 0.0104 | 0.0385 | -0.0535 | -0.315 | -0.233 | -0.0966 | -0.104 | -0.224 | 0.0398 | 0.083 | 0.153 | 0.164 | 0.112 | 0.177 | 0.224 | 0.337 | 0.545 | 0.613 | 0.621 | 0.628 | 0.445 | 0.52 | 0.529 | 0.532
5 | CO[C@H]1C[C@@H]2CC[C@@H](C)[C@@](O)(O2)C(=O)C(=O)N2CCCC[C@H]2C(=O)O[C@H]([C@H](C)C[C@@H]2CC[C@@H](O)[C@H](OC)C2)CC(=O)[C@H](C)/C=C(\C)[C@@H](O)[C@@H](OC)C(=O)[C@H](C)C[C@H](C)/C=C/C=C/C=C/1C [Rapamycin (Sirolimus)] |  |  |  |  |  |  |  |  | 0.777 | 0.792 | 0.785 | 0.748 | 0.8 | 0.833 | 0.827 | 0.803 | 0.692 | 0.666 | 0.631 | 0.623 | 0.703 | 0.69 | 0.662 | 0.657 | 0.839 | 0.875 | 0.88 | 0.873 | 0.829 | 0.867 | 0.88 | 0.878
6 | CC[C@H](Nc1ncnc2[nH]cnc12)c1nc2cccc(F)c2c(=O)n1-c1ccccc1 | -0.00827 | -0.000402 | -0.0211 | 0.0544 | 0.567 | 0.374 | 0.289 | 0.263 | -0.102 | -0.203 | -0.182 | -0.255 | 0.424 | 0.204 | 0.175 | 0.0639 | -0.0906 | -0.0707 | -0.0592 | 0.0112 | 0.507 | 0.287 | 0.217 | 0.234 |  |  |  |  |  |  |  | 
7 | COc1cc2ncnc(-n3nc(-c4ccccn4)nc3N)c2cc1OC |  |  |  |  |  |  |  |  | -0.00526 | 0.0304 | -0.00529 | -0.18 | -0.0276 | -0.0495 | -0.074 | -0.143 | 0.0575 | 0.105 | 0.1 | 0.113 | -0.00115 | 0.0649 | 0.0622 | 0.0772 | 0.485 | 0.573 | 0.58 | 0.588 | 0.535 | 0.578 | 0.579 | 0.559
8 | O=C(NOC[C@H](O)CO)c1ccc(F)c(F)c1Nc1ccc(I)cc1F |  |  |  |  |  |  |  |  | 0.198 | 0.141 | 0.026 | -0.212 | 0.191 | 0.122 | 0.0195 | -0.189 | 0.138 | 0.163 | 0.15 | 0.218 | 0.162 | 0.231 | 0.189 | 0.269 | 0.487 | 0.514 | 0.508 | 0.496 | 0.552 | 0.532 | 0.512 | 0.467
9 | COCC[n+]1c2c(n(Cc3cnccn3)c1C)C(=O)c1ccccc1C2=O |  |  |  |  |  |  |  |  | 0.984 | 0.981 | 0.98 | 0.981 | 0.98 | 0.979 | 0.98 | 0.979 | 0.945 | 0.95 | 0.969 | 0.977 | 0.988 | 0.988 | 0.989 | 0.991 | 0.988 | 0.985 | 0.986 | 0.986 | 0.986 | 0.989 | 0.989 | 0.989
10 | Nc1nc(F)nc2c1ncn2[C@@H]1O[C@H](CO)[C@@H](O)[C@@H]1O [Fludarabine (Fludara)] |  |  |  |  |  |  |  |  | 0.0792 | 0.0421 | 0.0106 | -0.266 | -0.264 | -0.213 | -0.187 | -0.228 | 0.0486 | 0.0769 | 0.126 | 0.16 | 0.00481 | 0.105 | 0.131 | 0.185 | 0.546 | 0.58 | 0.591 | 0.585 | 0.504 | 0.553 | 0.573 | 0.585
